Test results: PubChem BioAssay AID1240 (Sanford-Burnham Center for Chemical Genomics, 2008)
Screen size: about 50,000 compounds; about 800 (1.6%) showed an effect of 50% or more. For the sample, strong results were picked, then their nearest neighbours and some compounds at random.

Each compound was assayed against Bcl-2-like protein 10 (Homo sapiens) (UniProt Q9HD36) (assay: Phenotype converters, Bcl-B/TR3 peptide binding displacement, primary biochemical FP (AID 1240;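 also: 0% = Bcl-B with tracer peptide and DMSO and 100% = tracer peptide lacking Bcl-B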)). Settings: GST-Bcl-B / FITC-TR3 peptide fluorescence polarization; stronger effect = higher value; compound at 3.75 mg/L.
Bcl-2-like protein 10 (Homo sapiens), sequence (Q9HD36 whole entry, looked up): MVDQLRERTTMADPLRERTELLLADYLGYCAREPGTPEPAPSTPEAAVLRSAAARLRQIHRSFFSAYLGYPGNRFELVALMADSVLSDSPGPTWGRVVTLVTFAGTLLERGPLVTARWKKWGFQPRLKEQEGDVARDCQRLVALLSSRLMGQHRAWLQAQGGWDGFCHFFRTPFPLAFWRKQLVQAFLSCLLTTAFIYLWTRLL

SMILES	displacement [%]
Cc1nc(C)c(/C(O)=C/c2nc3ccccc3[nH]c2=O)o1	-8.5
CCOc1ccc(C2=C/C(=C/c3ccc(OC)c(OC)c3)C(=O)O2)cc1	34.8
Cn1c(=O)cc2c3c(c(Oc4ccccc4)ccc31)C(=O)c1ccccc1-2	108
O=C1C(=C/C=C/c2ccccc2)C(=O)c2ccccc21	75
CCCOc1c(I)cc(I)cc1/C=C(/C#N)c1nc2ccc(C)cc2[nH]1	-4.9
COc1ccc(CC(=O)N2CCN(c3cccc(Cl)c3)CC2)cc1OC	2
O=[N+]([O-])c1ccc(-c2noc(-c3ccccc3Br)n2)cc1	4.3
COc1ccc(C)cc1NC(=O)CN(Cc1ccccc1)S(=O)(=O)c1ccc(OC)c(OC)c1	-46.5
Nc1nonc1N=Cc1cc(Br)ccc1O	-12.8
COc1ccc(/C=C/C(=O)/C=C/c2ccc(N(C)C)cc2)cc1	-3
COC(=O)c1cc(C(=O)N2CCCC2)cc([N+](=O)[O-])c1	12.7
COc1ccc(C2=N/C(=C/c3ccccc3OC)C(=O)N2c2ccccc2)cc1	6.4
O=C1NC(=O)N(c2ccc(Cl)cc2)C(=O)/C1=C/c1ccc(F)cc1	8.2
O=C(Nc1ccc2nn(-c3ccc(F)cc3)nc2c1)c1cc2ccccc2o1	2.5
CC(=O)Oc1cc2ccccc2cc1O	3.9
COc1ccccc1NC(=O)C1=C(C)NC(=S)NC1c1ccccc1OC (centres undefined)	6
O=C(CSc1ccc(Cl)cc1)NCCc1ccc(F)cc1	-8.3
CCOc1ccc(/C=C2/SC(=S)N(CN3CCOCC3)C2=O)cc1	8.8
CC(=O)Nc1ccc(S(=O)(=O)/N=C2\C=CC(=O)c3ccccc32)cc1	22.2
Cc1ccc(N2C(=O)NC(=O)/C(=C\c3ccc(-c4ccc(C)c([N+](=O)[O-])c4)o3)C2=O)cc1	151
N/C(=N\OC(=O)c1ccc(Br)cc1)c1ccc(Cl)cc1	2.2
N=C(SC1CC(=O)N(c2cccc3ccccc23)C1=O)N1N=C(c2cccs2)CC1c1ccc(Br)cc1 (centres undefined)	85.7
CC(=O)c1cccc(N2C(=O)C3CCCCC3C2=O)c1 (centres undefined)	-12.9
Cc1occc1C(=O)N/N=C/c1ccc(O)cc1O	78.5
COc1cc(/C=c2\sc3nc4ccccc4n3c2=O)cc(Cl)c1OCc1ccccc1Cl	2.3
CCOc1ccc(N(CC(=O)Nc2cccc3cccnc23)S(=O)(=O)c2ccccc2)cc1	-39.5

SMILES	displacement [%]
CCOc1ccc(N2C(=O)S/C(=C\c3ccc(OC)cc3)C2=O)cc1	13.2
CCOC(=O)c1ccc(NC(=O)CC)cc1	4.7
O=C(Nc1ccc(Br)cc1)C1C(c2ccccc2)=C1c1ccccc1	-6.7
CCCC1=NN2C(=N)/C(=C/c3ccc(-c4ccc([N+](=O)[O-])cc4C)o3)C(=O)N=C2S1	140
Cc1cc(/C=C2\C(=O)NC(=O)N(c3ccccc3)C2=O)c(C)n1-c1cccc([N+](=O)[O-])c1	9.1
COc1ccc(/C=C2/SC(=Nc3ccc(F)cc3)NC2=O)c(OC)c1	11.6
COc1cc(/C=C2\C(=O)NC(=O)N(c3ccc(Cl)cc3)C2=O)cc(Cl)c1OC	-2.2
O=C1C=Cc2ccccc2/C1=N/Oc1ccc2noc3c2c1C(=O)c1ccccc1-3	25.9
COc1ccc(C2C(C(C)=O)=C(Nc3ccc(Br)cc3)CC(C)(O)C2C(C)=O)cc1 (centres undefined)	90.9
O=c1[nH]cc(N=Cc2ccccc2)c(=O)[nH]1	-2.8
O=C1NC(=O)C(=Cc2ccc(-c3cc(Cl)c([N+](=O)[O-])cc3Cl)o2)C(=O)N1	81.2
NC(=O)c1ccc(Sc2nc3ccccc3s2)c([N+](=O)[O-])c1	1.4
CC(C)N(Cc1ccccc1)S(=O)(=O)c1ccc(F)cc1	12.3
COC(=O)C1=C(C)N=c2s/c(=C\c3ccccc3Cl)c(=O)n2C1c1cccs1 (centres undefined)	84.9
CCOC(=O)C1=C(c2ccccc2)N=c2s/c(=C\c3cccnc3)c(=O)n2C1c1cccc(OC)c1OC (centres undefined)	5.1
COc1ccccc1NC(=O)CCN1C(=O)S/C(=C/c2ccc(OC)c(OC)c2)C1=O	34.6
Cc1[nH]c2ccccc2c1/C=N/NC(=O)c1cccc([N+](=O)[O-])c1	0.7
O=C(COc1ccc(Cl)cc1Br)Nc1ccc2c(c1)OCCO2	1.8
O=c1/c(=C/c2ccccc2OCc2ccccc2F)sc2nc3ccccc3n12	12.4
CC(c1ccccc1)N1C(=O)C(=Cc2c(NCC3CCCO3)nc3ccccn3c2=O)SC1=S (centres undefined)	-14.7
CC(=O)N1N=C2CC(C)(C)OCC2C1c1ccccc1 (centres undefined)	12
COc1c(Cl)cc(Cl)cc1/C=C1\SC(NC(C)=O)=NC1=O	74.7
COc1ccc(/C=C/C(=O)NC(=S)Nc2ccc(I)cc2)cc1	14.3
O=C1CC(N(Cc2ccco2)C(=S)NCCc2ccccc2)C(=O)N1c1ccc(F)cc1 (centres undefined)	27.4
CCOc1ccccc1/C=C1/SC(NC(C)=O)=NC1=O	12.9
NC1=NC(=O)/C(=C/c2ccc(Br)cc2)S1	3.7

SMILES	displacement [%]
COc1cccc(C(=O)Nc2ccc(Cl)c(-c3nc4cc(Cl)ccc4o3)c2)c1	105
Cc1cc(C(=O)O)ccc1-n1c(C)ccc1C	81.4
Cc1ccc(C2OC3(C(=O)c4ccccc4C3=O)C(c3cccc(Cl)c3)C23C(=O)c2ccccc2C3=O)cc1 (centres undefined)	2
CNC(=O)c1c(-c2ccccc2)oc2ccc(O)cc12	10.3
COC(=O)c1ccc(NC(=O)CC2Sc3ccccc3NC2=O)cc1 (centres undefined)	3.1
CC(C)(C)c1ccc(-c2nn(CNc3cccc(Cl)c3)c(=S)o2)cc1	14
COC(=O)C(C)Oc1cc2oc(=O)cc(-c3ccccc3)c2cc1Cl (centres undefined)	10.3
COc1ccc(C2C(C(C)=O)=C(O)C(=O)N2c2nc3ccccc3s2)cc1OC (centres undefined)	-10.4
COc1cc(/C=C2/SC(=S)NC2=O)ccc1OCc1ccc(I)cc1	-8.4
O=C(Nc1ccc(Cl)c(Cl)c1)c1cc2ccccc2o1	2.9
CCOc1c(Br)cc(/C=C2N=C(/C=C/c3ccccc3)OC/2=O)cc1OC	105
CCOc1ccc(/C=C2/SC(NC(C)=O)=NC2=O)cc1	132
Cc1ccc(C)c(NC(=O)c2c(-c3ccccc3Cl)noc2C)c1	9.9
Cc1ccc([N+](=O)[O-])cc1-c1ccc(/C=C2/C(=O)NC(=O)N(C)C2=O)o1	-8
CC(=O)NC1=NC(=O)/C(=C\c2cn(C)c3ccccc23)S1	123
O=C(CN1C(=O)c2ccc([N+](=O)[O-])cc2C1=O)N1CCCCC1	-9.1
COc1ccc(NC(=O)c2ccc(OC)c(OC)c2)cc1Cl	20.4
CN(C)c1cccc2c(C(NS(=O)(=O)c3ccccc3)C(Cl)(Cl)Cl)ccc(N(C)C)c12 (centres undefined)	144
Cc1ccc(/C=N/N=C/c2ccc(C)cc2)cc1	2.2
CSC(=O)NC1(Cc2ccc(O)cc2)CCCCC1	-4.1
CC(=O)N(c1ccccc1)c1nnc(C)s1	-0.3
CCOC(=O)C1=C(N)Oc2ccc3ccccc3c2C1c1ccc(Cl)cc1 (centres undefined)	-10.4
COc1ccc(CCNC(=O)C(=O)Nc2ccc3c(c2)OCCO3)cc1OC	3.4
CCCOc1ccc(Br)cc1/C=C(/C#N)c1nc2ccc(C)cc2[nH]1	69.3
COc1ccc(C(=O)N2CCN(C3C4CC5CC(C4)CC3C5)CC2)cc1OC (centres undefined)	-6.5
CCOC(=O)C1CCN(S(=O)(=O)c2ccc(F)cc2)CC1	-8

SMILES	displacement [%]
CCOC(=O)C(C)Oc1ccc2c(C)c(CC)c(=O)oc2c1 (centres undefined)	-3.1
CC(C)CNC(=O)C(=O)Nc1ccc(Oc2ccccc2)cc1	5.2
Cc1ccc(C(=O)Nc2ccc(C(=O)O)cc2)cc1S(=O)(=O)NC1CCCCC1	-11.1
O=C1C(=O)N(c2nncs2)C(c2ccc(F)cc2)/C1=C(\O)c1ccccc1 (centres undefined)	13.6
CC(=O)c1ccc(N2CCN(C(=O)c3cccs3)CC2)c(F)c1	-4.6
Cc1onc(-c2c(F)cccc2Cl)c1C(=O)NCc1ccc(Cl)cc1	-6.9
O=C1NC(=Nc2ccc(Cl)cc2)SC1Cc1cccc([N+](=O)[O-])c1 (centres undefined)	-4.7
CCC(=O)Nc1cccc2c1C(=O)c1ccccc1C2=O	11.2
CN1CCO/C1=C(C#N)\C=C1\Nc2ccccc2C1=O	-77.4
COc1ccc(NC(=O)C/C(C)=N/NC(=O)c2cnccn2)cc1	-21.6
O=C(Oc1ccc(Br)cc1C(=S)N1CCOCC1)c1ccc([N+](=O)[O-])cc1	7.3
O=C(CN1C(=O)/C(=C/c2cccc(Br)c2)SC1=S)Nc1cccnc1	9.6
Cc1onc(-c2c(Cl)cccc2Cl)c1C(=O)N1CCN(Cc2ccccc2)CC1	0.2
COc1cccc(CN2CCN(Cc3cc(OC)ccc3OC)CC2)c1	-9
CN(C)c1ccnc2sc(C(=O)c3ccc(Br)cc3)c(N)c12	10
CCOc1cc(/C=C2/SC(=S)N(CC)C2=O)cc(Br)c1OCCOc1cccc(OC)c1	92.3
Cn1c(=O)c(N)c2c3c(c(Br)ccc31)C(=O)c1ccccc1-2	159
CCN(CC)c1ccc(C=C(C(C)=O)C(C)=O)c(OC(C)=O)c1	48.6
CCOC(=O)C1=C(c2ccccc2)N=c2s/c(=C\c3cccc(O)c3)c(=O)n2C1c1cccc(OC)c1OC (centres undefined)	7.6
Cc1nc(SCC(=O)Nc2nnc(-c3ccccc3)s2)n[nH]1	11.9
O=C1C(=O)N(c2nncs2)C(c2cccc(Br)c2)/C1=C(\O)c1ccc(F)cc1 (centres undefined)	16.6
CC1=C(C(=O)Nc2ccccc2)C(c2ccccc2Br)NC(=S)N1 (centres undefined)	-1.9
CCOC(=O)c1c(NC(=O)c2cc(Cl)ccc2[N+](=O)[O-])sc(C(=O)N(CC)CC)c1C	-1.1
COc1cccc2cc(-c3nc(-c4ccc(Cl)c(Cl)c4)cs3)c(=O)oc12	0.1
O=C(CCCN1C(=O)/C(=C\c2cccs2)SC1=S)Nc1nc2ccccc2s1	12.7
Cc1ccc(C(=O)Nn2c(O)c(C3=c4ccccc4=NC3=O)sc2=S)cc1	-18.6
